Screening results deposited in PubChem BioAssay by Broad Institute.
AF4-AF9 inh: blocks AF4 peptide binding to human AF9; P42568; AID 651704; AlphaScreen, biotin-AF4 peptide binding to FLAG-AF9; hit rate 0.47% among 350,000; inhibition, % at 10 µM;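 active = every replicate reaching a set inhibition limit, whatever the replicate mean, cut at about 25% in these data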;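 note: 0% = plate neutral control median and 100% = total signal loss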
rRNA inh HTS: selective bacterial rRNA inhibition in E. coli | E. coli WT GFP vs humanized-ribosome RFP mutants, fluorescence, 24 h; stronger effect = lower value; DMSO median 0, no signal -100 | GFP signal change (wild-type ribosome), % (no concentration beside the values) | hit rate 1.6% among 350,000;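 active = significant combined selectivity score with lowered wild-type GFP, culture density cut under 30%, mutant RFP and density less affected; inactive = any of these conditions unmet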
NSD2 inh: blocks human histone methyltransferase NSD2; AID 743445; inhibition, % at 12.5 µM; O96028; NSD2 peptide methylation, AlphaScreen, 120 min; hit rate 0.54% among 310,000; in the data active = inhibition above about 50%
RAD52 anneal inh: blocks human RAD52 DNA annealing. inhibition, % at 18.7 µM. recombinant RAD52 DNA annealing, FRET fluorescence. hit rate 0.46% among 360,000. AID 651710. P43351;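 active = every replicate showing at least 50% inhibition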
Target sequence (P43351 whole entry, looked up): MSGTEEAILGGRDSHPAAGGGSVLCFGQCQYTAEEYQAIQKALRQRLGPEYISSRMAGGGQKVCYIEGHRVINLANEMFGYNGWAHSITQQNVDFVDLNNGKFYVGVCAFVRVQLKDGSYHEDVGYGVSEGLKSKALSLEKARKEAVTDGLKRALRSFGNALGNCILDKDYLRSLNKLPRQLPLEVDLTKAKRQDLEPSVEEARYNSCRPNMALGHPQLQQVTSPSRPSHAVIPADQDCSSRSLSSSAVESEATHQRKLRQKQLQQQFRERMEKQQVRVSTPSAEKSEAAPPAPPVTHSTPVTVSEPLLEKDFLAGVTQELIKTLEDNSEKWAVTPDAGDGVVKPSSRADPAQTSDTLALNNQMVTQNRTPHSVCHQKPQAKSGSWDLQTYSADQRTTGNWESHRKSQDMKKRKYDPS
Casp6 inh: inhibitors of human caspase-6. hit rate 0.53% among 350,000. AID 686996. P55212. purified caspase-6, Z-VEID-R110 cleavage fluorescence. inhibition, % at 12.5 µM;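 active = mean inhibition across replicates at least about 35%, with every replicate also reaching that limit, limit read from the data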;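 note: 0% = median of neutral control wells and 100% = no fluorescence left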
Alpha artifact: interferes with AlphaScreen signal, flagging NSD2 false positives. shares compounds with NSD2 inh. AlphaScreen artifact counterscreen, preloaded methylated H4 peptide. AC35, µM (top dose mostly 10 µM), inactives show at the top dose activity change, negative = signal loss. hit rate 9.4% among 1,500; call rule not given here
An asterisk follows results filed as active; ? = inconclusive; nt = not tested or not shown. Most compounds without a hit are left out; they make up all but 2.5% or so of the library.

SMILES	AF4-AF9 inh	rRNA inh HTS	NSD2 inh	RAD52 anneal inh	Casp6 inh	Alpha artifact
C[C@H]1CN(C)C(=O)Cc2cc(NS(C)(=O)=O)ccc2O[C@@H]1CN(C)C	nt	-2	nt	nt	nt	nt
C/C=C/c1ccc([C@H]2[C@@H](CO)N(S(C)(=O)=O)[C@H]2CN(CCC)C(C)=O)cc1	-4	1	nt	-12	1	nt
CC(C)NC(=O)N[C@H]1C=C[C@H](CC(=O)NCCCN(C)C)O[C@H]1CO	-1	0	nt	-14	-1	nt
O=C(Nc1nc2ccccc2s1)c1cc(-c2ccco2)nc2ccccc12	3	11	4	-11	1	nt
COc1cc(NC(=O)CCn2c(=O)oc3ccccc32)cc(OC)c1OC	?	1	51*	-7	4	3%
CC(=O)N1CCn2c3c(c(=O)c4cc(C)ccc42)CCC31 (centres undefined)	nt	nt	97*	nt	nt	-1%
COc1ccc(NC(=O)N(C)C[C@H]2OCCCC[C@@H](C)Oc3ccc(NC(=O)Cc4ccccc4)cc3C(=O)N([C@H](C)CO)C[C@@H]2C)cc1	-3	2	nt	17	7	nt
Cc1ccc(C)c(-n2c3nc(=O)[nH]c(=O)c-3cc3cc([N+](=O)[O-])ccc32)c1	-16	9	60*	-22	50*	-8%
C[C@@H]1CN([C@@H](C)CO)C(=O)c2cccc(NC(=O)Nc3ccc(F)cc3)c2O[C@H]1CN(C)Cc1ccc(Oc2ccccc2)cc1	3	-9	nt	5	0	nt
COc1ccc(C(c2c(C)[nH]n(-c3ccccc3)c2=O)c2c(C)[nH]n(-c3ccccc3)c2=O)cc1OC	nt	nt	98*	nt	nt	-6%
COc1cccc(NC(=O)Nc2ccc3c(c2)C(=O)N(C)C[C@H](OC)[C@H](C)CN(CC2CC2)[C@H](C)CO3)c1	5	0	nt	45	-4	nt
CC(C)CN(C(=O)COC(=O)c1ccc([N+](=O)[O-])s1)c1c(N)n(Cc2ccccc2)c(=O)[nH]c1=O	2	7	65*	0	82*	-1%
O=C(Cc1cccnc1)N1CC(=O)N2[C@H](C1)[C@H](c1ccc(C#CC3CCCC3)cc1)[C@@H]2CO	9	4	nt	-1	-2	nt
Cc1cccc(NC(=O)CCN2CCCCC2)c1	-14	8	66*	0	-2	-5%
COc1ccc(C(=O)N/N=C/c2ccc(N3CCOCC3)o2)cc1OC	-8	4	1	-7	2	nt
COc1cccc(NC(=O)N2C[C@@H](O)COC[C@H]3O[C@H](CC(=O)NC4Cc5ccccc5C4)CC[C@@H]32)c1	-1	-5	nt	-21	1	nt
COc1ccccc1C#Cc1ccc([C@H]2[C@H]3CN(C(=O)C4CCCC4)CCCCN3[C@H]2CO)cc1	-5	nt	nt	22	0	nt
O=C1C=C(O)c2[nH]c(=O)ccc2C1=O	-1	14	94*	-8	84*	1%
CC[C@H]1C/C=C\C[C@H](c2ccc(F)cc2)NC(=O)CCC(=O)N1	nt	4	nt	nt	nt	nt
CCOc1ccccc1NCc1nnc(-c2ccccc2)o1	-2	-18	66*	-3	11	-2%
Cc1cc(C(C)(C)C)oc1C(=O)N(CC(=O)NC1CCCC1)Cc1ccccc1	nt	nt	-4	nt	nt	nt
COC(=O)C[C@@H]1C[C@H]2c3cc(N)ccc3O[C@H]2[C@@H](CO)O1	6	2	nt	-51	-1	nt
C[C@@H]1CN([C@@H](C)CO)C(=O)c2c(c3ccccc3n2C)-c2ccccc2CO[C@H]1CN(C)Cc1ccncc1	1	1	nt	5	1	nt
CC(=O)Nc1cc(-c2ccncc2)cn2c(-c3ccccc3)cnc12	3	-1	2	-15	0	nt
COc1ccc(C(=O)N(Cc2cccs2)C2CCS(=O)(=O)C2)cc1 (centres undefined)	-1	3	100*	-9	-1	1%
SMILES	AF4-AF9 inh	rRNA inh HTS	NSD2 inh	RAD52 anneal inh	Casp6 inh	Alpha artifact
CCOc1cc(N2CCOCC2)c(OCC)cc1NC(=O)c1cnccn1	7	-4	64*	-16	3	-7%
O=C(CC1C(=O)N(c2ccccc2)C(=S)N1c1ccccc1)c1ccc(Br)cc1 (centres undefined)	0	9	50*	-18	-8	2%
O=C(c1cc(-c2ccc(Cl)cc2)n(-c2ccc(Cl)cc2)n1)N1CCOCC1	nt	nt	58*	nt	nt	-2%
C=CCNC(=O)[C@@H]1[C@H]2C(=O)O[C@H](c3ccccc3)[C@H](c3ccccc3)N2[C@H](c2ccc(OCCO)cc2)[C@@]12C(=O)Nc1ccc(C#CCNC(N)=O)cc12	-1	nt	nt	14	0	nt
COCCn1c(C)cc(C(=O)COC(=O)c2ccc(Br)o2)c1C	1	5	1	-5	2	nt
CCN(CC)CCCNc1nc(-n2nc(C)cc2C)nc2sc3c(c12)CC(C)(C)OC3	3	2	76*	8	-12	-5%
Cc1ccc(C)c(C(=O)c2ccccc2NC(=O)c2ccccn2)c1	1	5	1	-9	0	nt
